Whole data set: some 59,000 sequences, median the read-out near -0.00055, cut for the lowest 2% near -2. The full list was thinned out, with the lowest values kept by preference.

Data on 85 sequences can be found in PubChem BioAssay AID1159506 (National Center for Advancing Translational Sciences (NCATS), 2015).

This assay can be described thus: Identification of proteins required for the processing of the EWS-FLI1 nascent transcript.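 Note: robust z of luciferase light less the median z of siRNAs with the same seed.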 The conditions noted are these: TC32 Ewing sarcoma NR0B1-luc vs CMV-luc (EWS-FLI1 target promoter against control promoter), 48 h; screened at 20 nM (by protocol). An outline of the steps:
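Readout: OneGlo luminescence, 48 h post-transfection, TC32-NR0B1-luc vs TC32-CMV-luc in parallel. siRNA 20 nM final, RNAiMax lipid, 600 cells/well; z-score-MAD transformed, then seed-adjusted.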
On to AUCGGAUACCGUGAGAUCC against OXA1L, for which the seed-corrected z-score was found to be 0.367.
As to UAUUUCGAAAAUAAUCUCC against TMEM18, the seed-corrected z-score was -0.129.
Then UUAUGAUCCAGGUAGAGGA against INHBE, with 0.817; and UAUUUAUUAGAAACAUGGG against ZNF415, with -2.45.
Under UCAUAAGUGACAAGGCUGC against DCTN2 stands -0.548.
Then UUUGCAUCCCUCGCACUUG against MT3, with 0.331; and UUAUGUAUCAUUGGAACCA against LOC388780, with 0.0558; and GGCUGGUCGUGAUCUUUCC against SPDYE2, with 0.846.
Turning to UCUGUUUCAUUUACUUUGC against PRSS44, the seed-corrected z-score worked out at 0.238.
Then UUCUGCCCAAGUACAAUGG against C16orf52, with -2.07.
Under UUAGAAGCCCGCGUGAUGU against HS6ST3 stands 0.236; under ACGGAUUCUAGUUUAGAUG against KIAA0232, 2.72.
Under UUGGUUGCAAAGGAACUCC against NAB1 stands -2.58; under AUUUUGAACAUGUUUGCUG against NAPA, 0.31.
With AGUUCAUUAAAUAAGGUCC against TMEM33, the seed-corrected z-score is 0.17.
Then UAUGCAGUCUGGGUAACCC against C10orf11, with 0.746; and UUUAUCCCGAAGGAGGUUC against CAB39L, with -2.55; and AUCUUUAGAACAUCGGUGG against SLC25A14, with -0.984.
Under AUAGAUCUUUAUAUAAGCC against ATL1 stands -0.744; under AAAAGUCCAAACAAUACCC against GPR156, -0.327; under UCUUCGUCCACAUUGGUUC against EPG5, -11.6.
UGUCAAACUGGUGCUGUUG against NAGLU yielded a seed-corrected z-score of -0.208.
Sequence UCCUUGACGACAACUUUCC against LOC642677 showed a seed-corrected z-score of -1.2.
Under UCUCGAAACACCCUACUCC against MKNK1 stands 0.234; under UGUUAAACUGCUAAGGAUG against RPRD2, -0.294; under UGAUGUCCAACACCAGUCC against ADCY3, 1.37.
The sequence UGAGAGAUAAUUUUGGGAG against SPDYC showed a seed-corrected z-score of -12.8.
Under UAGAAGAUAGGUGAAGUGA against DNAJC22 stands 0.192; under UAUGGGCCGUGGACUCUCA against TPSAB1, -0.127.
Under AGAAGUUUUUGCUCUGUCC against DYRK4 stands 0.321; under AUGAAGCUCAGUCAGGUCG against TMCC2, -2.16.
Consider AUAUGUGCAGUCUUCUCCC against LINC00200, for which the seed-corrected z-score is -0.44.
Under UUGGAGGACAGGUCCAAGU against TSKU stands 0.336.
The sequence UUGUCAAAAAGUCCUUUUG against GINS3 yielded a seed-corrected z-score of 0.092.
Consider AGCCUUAGACGUGCAGUUG against RPL36AP31, for which the seed-corrected z-score is -2.33.
Under UUCGGUAUCGUCUGUAUCC against USP8 stands -1.37.
Sequence ACAAUGGCAUCUUGUGGGC against CORT registered a seed-corrected z-score of 0.108.
Then AUCCAUCAAAGCGAUAUUC against GBE1, with -1.06; and UCGGUAUUCAAACCCUUCG against HIRA, with 0.423.
In the case of UCCGGAUAUACUGUGCUUC against PCMTD2, the seed-corrected z-score was determined as 0.0601.
Then AUCAAUGACAUAAUCGCUG against SHANK3, with -0.601; and UCGAUGUAGAGGAUGCUGA against GDF7, with -2.35; and ACUUUCACAACGAUUUUCU against RPL34P34, with -2.47.
Under AUAAUCACACUGUCAACUG against ACAA2 stands -0.323; under UAUUUACCAGGCUCUGUGG against FAM47A, 0.667; under AUCCAUGUCAGCGUGAGUC against PSD2, -0.273.
Then UAGCUGUGUGGAUCAGUGC against LOC642502, with -2.62.
UUAUUAUGUAUGCAUCUGG against LINC00632: the seed-corrected z-score is -0.334.
Under UUAAUUCUCGGAUGUGCUC against ANXA11 stands 0.143.
In turn, UUUGUUAGGAGCUUGUAGG against C1GALT1C1 yielded a seed-corrected z-score of 1.55.
As for UAAUGGGCACGAAUGACGG against ST8SIA3, the seed-corrected z-score was found to be 0.274.
In turn, UACCAGCUCACUGACAUGG against OR8B4 returned a seed-corrected z-score of 0.0124.
Sequence UGUGUCCCUCCCAAUCUCC against GGT2 had a seed-corrected z-score of 0.0675.
Under UCUUCGUCCACUCUGAAUC against NMU stands -2.29; under UCAUAGUGCAGGUAGAGCC against TRIM50, -0.491; under UAUUAUCCAGGAUUAAUUC against TMED5, 0.444.
Under AUCUGAGUGGAAAAAGUCC against AHNAK2 stands 0.0875; under AUGGGUCAGAGAGGCAAGG against EXOSC5, -2.07.
Sequence UGUCGUUCAAGGGUCUUCC against IFNE displayed a seed-corrected z-score of -0.372.
Then AAUGUGCUUAGCGCAGGUG against LINC01530, with 0.0903.
Then AAUGUGGUGAAUACCUCGC against TXLNA, with 0.621; and UAUAGGCAAAGCUAUCUCC against RBM15B, with -0.465; and UGUACAAUGAGGAAGCUUC against LOC728903, with -0.125.
Then AUGACAAUCACAUUCCUCU against AKR1B10, with 0.0562.
As for UGAGGAACCAGUUCCAAGG against TMEM60, the seed-corrected z-score was -0.737.
With UCAGGAUCAAAAUCCAGUC against LTV1, the seed-corrected z-score is -2.94.
On to UGUGGUUCAACAAGAAGCU against CD177, for which the seed-corrected z-score was -1.65.
Under UUUAAUGUAACUCCCACUU against DLGAP2 stands 0.4.
Then UCCACUAUUACAACAGCCC against SFPQ, with -2.65; and AGUAGAUACAGCUUCUUUC against CCDC50, with -0.915; and UUUGUCAUUACCCGAACUG against RNASE11, with 0.455.
Sequence UCUUCGUAGAUGACAUUCC against ERO1A gave a seed-corrected z-score of 0.442.
Then UGUAUCUCGAUCUUCACCG against STRN, with -0.0881.
Then UACAGUGACGAGAAGUUCU against RALGDS, with 0.583; and UAGGAAUCCUCGUUUAGUG against YWHAH, with 0.112.
Under UUUCAGCUAAUGCAUUUUG against VIP stands -3.11.
As to UGUACAAGAAGUCAUAAGC against DSE, the seed-corrected z-score was -0.289.
The sequence AGAGGUCUGAGCACAGUUC against HSPA6 had a seed-corrected z-score of -1.34.
Then UGUUCAUCAAGAGGUUUCC against NUP188, with 0.194; and ACAGGAGCCACCCUAAAAG against WDR86, with 0.75; and AAAGUCAGCACUUCGAUCC against MCTP1, with -2.38.
UAGGUAAUAAUUCACAAUG against CCL19 displayed a seed-corrected z-score of -0.226.
Then UUUUGUGCCUGUGCCCUUG against SBK1, with -0.47; and UUCUUUUUCAAACAGCUCU against ISY1, with -1.17; and UAAUCUAUCCAGGAAUUCC against TTC5, with 0.1.
